Results filed as inconclusive are left out. A call without a number means that no potency is given here. Activity calls are given as the source filed them. Calls follow the shape of the dose curve; as a rule, active = well fitted cell-killing curve with a large enough effect in the repeat runs; inconclusive = weak or mixed curves; inactive = flat fitted curve, though single readings scatter.
Test: qHTS assay to identify small molecule antagonists of the estrogen receptor beta (ER-beta) signaling pathway - cell viability counter screen (AID 1259382); also: nearly all actives have a fitted effect of over 55% in size
Conditions: ER-beta-UAS-bla HEK293T viability, CellTiter-Glo luminescence, 16 h; series mostly up to 92.4 µM
Text: U.S. Tox21 Program National Center for Advancing Translational Sciences [NCATS] NIH Chemical Genomics Center [NCGC] U.S. Environmental Protection Agency [EPA] National Institutes of Environmental Health Sciences [NIEHS] National Toxicology Program [NTP] U.S. Food and Drug Administration [FDA] Tox21 Assay Overview: Estrogen receptor (ER), a nuclear hormone receptor, plays an important role in development, metabolic homeostasis and reproduction. Two subtypes of ER, ER-alpha and ER-beta, have similar expression patterns with some uniqueness in both types. Endocrine disrupting chemicals (EDCs) and their interactions with steroid hormone receptors like ER causes disruption of normal endocrine function. To identify the compounds that inhibit ER signaling, an ER-beta-UAS-bla GripTite cell line (Life Technologies, Madison, WI, USA) containing a beta-lactamase reporter gene under the control of an UAS response element was used to screen Tox21 10K compound library. The cytotoxicity of the Tox21 compound library against the ER-beta-bla cell line was tested in parallel by measuring the cell viability using CellTiter-Glo assay in the same wells.
Tox21 Assay Protocol Summary: ER-beta-UAS-bla HEK293T cells were dispensed at 2,000 cells/4 uL of assay medium containing 2% charcoal stripped FBS per well into black wall/clear-bottom 1536-well plates using a Multidrop Combi (ThermoFisher Scientific, Waltham, MA) dispenser. After the assay plates were incubated at a 37C and 5% CO2 for 6 hr, 23 nL of compounds dissolved in DMSO, positive controls or DMSO only was transferred to the assay plate by a Pintool station (Kalypsys, San Diego, CA), followed by addition of 1 uL (1nM as final concentration) of 17-beta-estradiol (E2) in assay medium using a Flying Reagent Dispenser (FRD, Aurora Discovery, San Diego, CA). The plates were incubated at 37C and 5% CO2 for 16 hr. Then 1 uL of LiveBLAzer B/G FRET substrate was added using a Flying Reagent Dispenser, the plates were incubated at room temperature for 2 hours, and fluorescence intensity was measured by an Envision plate reader (PerkinElmer, Shelton, CT). For cell viability readout that measures cytotoxicity, 4 uL/well of CellTiter-Glo reagent was added into the assay plates using a FRD. After 30 min incubation at room temperature, the luminescence intensity in the plates was measured using a ViewLux (PerkinElmer) plate reader.
For `Nc1ccc(N=Nc2ccc(-c3ccc(N=Nc4c(S(=O)(=O)O)cc5cc(S(=O)(=O)O)c(N=Nc6ccccc6)c(O)c5c4N)cc3)cc2)c(N)c1`, the Potency was “inactive”. In the case of `N#Cc1ccc(Cl)cc1`, the Potency was “inactive”. For `CCCC(Cn1cncn1)c1ccc(Cl)cc1Cl` (stereo not given), the Potency was “inactive”. With `CCOP(=S)(OCC)Oc1nc(Cl)c(Cl)cc1Cl` the Potency was “inactive”. In the case of `c1ccc(CN2CCNCC2)cc1`, the Potency was “inactive”. With `CC/C(=N\OC/C=C/Cl)C1=C(O)CC(C2CCOCC2)CC1=O` (stereo not given) the Potency was “inactive”. In the case of `COc1cc(Cl)c(OC)cc1Cl`, the Potency was “inactive”. For `O=C(Nc1ccccc1)Nc1ccnc(Cl)c1`, the Potency was “inactive”. With `Cn1sc(Cl)cc1=O` the Potency was “inactive”. In the case of `CC(C)N(CCC(C(N)=O)(c1ccccc1)c1ccccn1)C(C)C` (stereo not given), the Potency was “inactive”. In the case of `C[C@@H]1CC[C@H]2[C@@H](C)C(=O)O[C@@H]3O[C@@]4(C)CC[C@@H]1[C@]32OO4`, the Potency was “inactive”. For `Clc1cc(Cl)c(Cl)c(Cl)c1`, the Potency was “inactive”. For `CC1CC(CC2CCC(N)C(C)C2)CCC1N` (stereo not given), the Potency was “inactive”. For `CCC(Br)(CC)C(=O)NC(N)=O`, the Potency was “inactive”. For `CCOP(=O)(OCC)O/C(=C/Cl)c1ccc(Cl)cc1Cl`, the Potency was “inactive”. In the case of `C=CCN1CC[C@]23c4c5ccc(O)c4O[C@H]2C(=O)CC[C@@]3(O)[C@H]1C5`, the Potency was “inactive”. In the case of `CC[C@H]1C[C@H]2[C@@H]3CCC4=CC(=O)CC[C@@H]4[C@H]3CC[C@]2(C)[C@H]1O`, the Potency was “inactive”. With `C=CC(=O)OCC(C)C` the Potency was “inactive”. In the case of `O=NN1CCNCC1`, the Potency was “inactive”. In the case of `COP(=O)(OC)O/C(=C/Cl)c1cc(Cl)c(Cl)cc1Cl`, the Potency was “inactive”. With `C/C=C/C=O` the Potency was “inactive”. With `CCCCN=C=O` the Potency was “inactive”. For `Brc1ccc(Oc2ccccc2)cc1`, the Potency was “inactive”. For `CCc1ccc(C(=O)NN(C(=O)c2cc(C)cc(C)c2)C(C)(C)C)cc1`, the Potency was “inactive”. In the case of `O=C1CN=C(c2ccccc2)c2cc(Cl)ccc2N1CC1CC1`, the Potency was “inactive”. For `CCO[C@H]1O[C@@H]2OC3(C)CC[C@H]4[C@H](C)CC[C@@H]([C@H]1C)[C@@]24OO3`, the Potency was “inactive”. With `C=C(C#N)CCC#N` the Potency was “inactive”. In the case of `[CH3][Sn]([CH3])([Cl])[Cl]`, the Potency was “inactive”. In the case of `CCC(Cl)CCl` (stereo not given), the Potency was “inactive”. With `COCC(C)N(C(=O)CCl)c1c(C)csc1C` (stereo not given) the Potency was “inactive”. For `C=CC[C@]1(O)CC[C@H]2[C@@H]3CCC4=CC(=O)CCC4=C3C=C[C@@]21C`, the Potency was “inactive”. With `CCCN(CCC)c1c([N+](=O)[O-])cc(S(C)(=O)=O)cc1[N+](=O)[O-]` the Potency was “inactive”. With `CCOC(=O)[C@]1(c2ccccc2)Oc2ccccc2[C@@H]1N` the Potency was “inactive”. With `COP(=S)(Oc1cc(Cl)c(Br)cc1Cl)c1ccccc1` (stereo not given) the Potency was “inactive”. In the case of `O=C(CBr)Nc1ccc(Cl)cc1C(=O)c1ccccc1F`, the Potency was “inactive”. For `CCC(COC(=O)c1cc(OC)c(OC)c(OC)c1)(c1ccccc1)N(C)C` (stereo not given), the Potency was “inactive”. In the case of `CCCCOC(=O)c1ccccc1C(=O)OCc1ccccc1`, the Potency was “inactive”. For `CC1(C)[C@H](C=C(Cl)Cl)[C@@H]1C(=O)O[C@@H](C#N)c1cccc(Oc2ccccc2)c1`, the Potency was “inactive”. For `COP(=S)(OC)Oc1cc(Cl)c(I)cc1Cl`, the Potency was “inactive”. In the case of `CCOP(=O)(OCC)SCCSCC`, the Potency was “inactive”.
